Assay results taken from PubChem BioAssay AID1159580 (chemical genetic matrix, 2015).
Several values for one entry are separate records, joined by “and”; a condition that tells them apart may be missing. Identical values can stand only once. Out of some 5,500 compounds screened, about 2,000 (36%) were called active. Inconclusive results (about 18%) are left out. Cut-off read from the data, not from the text of the source: active = normalized growth mostly below about 0.91 (no sharp cut-off); inconclusive = no clear call, values can overlap the other calls; inactive = mostly above about 0.92. The list shows a part of the results.

Assay: chemical genetic growth profiling, strain panel (AID 1159580);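 note: tested at 20 µM; growth read once vehicle control cultures reached saturation at 30 °C; 1 = growth at the plate median or of vehicle wells; lower values mean less growth of the strain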
Details: S. cerevisiae deletion strains, growth OD

Measured: normalized growth

COc1c2ccoc2cc2oc(=O)ccc12
inactive: locus YAL021C, strain ccr4, stronger effect = lower value 0.957 | locus YAL026C, strain drs2, stronger effect = lower value 0.936 | locus YAL030W, strain snc1, stronger effect = lower value 0.993 | locus YBL061C, strain skt5, stronger effect = lower value 0.971 | locus YBR021W, strain FUR4, stronger effect = lower value 1.1 | locus YBR023C, strain chs3, stronger effect = lower value 0.968 | locus YBR171W, strain sec66, stronger effect = lower value 0.954 | locus YBR229C, strain ROT2, stronger effect = lower value 0.967 | locus YBR279W, strain paf1, stronger effect = lower value 0.974 | locus YCL011C, strain gbp2, stronger effect = lower value 0.942 | locus YCL016C, strain dcc1, stronger effect = lower value 0.959 | locus YCL061C, strain MRC1, stronger effect = lower value 0.97 | locus YCL069W, strain vba3, stronger effect = lower value 0.968 | locus YCR088W, strain abp1, stronger effect = lower value 0.987 | locus YDL005C, strain med2, stronger effect = lower value 0.996 | locus YDL040C, strain nat1, stronger effect = lower value 0.992 | locus YDL185W, strain tfp1, stronger effect = lower value 0.911 | locus YDR001C, strain nth1, stronger effect = lower value 0.976 | locus YDR069C, strain doa4, stronger effect = lower value 0.96 | locus YDR159W, strain sac3, stronger effect = lower value 1.04 | locus YDR297W, strain sur2, stronger effect = lower value 0.99 | locus YDR335W, strain msn5, stronger effect = lower value 0.953 | locus YDR392W, strain spt3, stronger effect = lower value 0.761 | locus YEL003W, strain gim4, stronger effect = lower value 0.96 | locus YEL037C, strain rad23, stronger effect = lower value 0.942 | locus YEL061C, strain CIN8 (second series), stronger effect = lower value 0.958 | locus YER015W, strain faa2, stronger effect = lower value 0.981 | locus YER016W, strain bim1, stronger effect = lower value 0.973 | locus YER111C, strain swi4, stronger effect = lower value 0.975 | locus YFR010W, strain ubp6, stronger effect = lower value 0.936 | locus YGL167C, strain pmr1, stronger effect = lower value 0.981 | locus YGL173C, strain kem1, stronger effect = lower value 0.96 | locus YGL227W, strain vid30, stronger effect = lower value 0.976 | locus YGL240W, strain doc1, stronger effect = lower value 0.896 | locus YGR229C, strain SMI1, stronger effect = lower value 0.839 | locus YHR013C, strain ard1, stronger effect = lower value 0.856 | locus YHR027C, strain rpn1, stronger effect = lower value 0.983 | locus YIL073C, strain SPO22, stronger effect = lower value 0.757 | locus YJL092W, strain hpr5, stronger effect = lower value 0.976 | locus YJL095W, strain BCK1 (second series), stronger effect = lower value 0.966 | locus YJL115W, strain asf1, stronger effect = lower value 0.967 | locus YJL129C, strain trk1, stronger effect = lower value 1.09 | locus YJL134W, strain LCB3, stronger effect = lower value 0.957 | locus YJL154C, strain vps35, stronger effect = lower value 0.977 | locus YJL164C, strain tpk1, stronger effect = lower value 0.937 | locus YJL166W, strain qcr8, stronger effect = lower value 0.91 | locus YJL168C, strain set2, stronger effect = lower value 0.958 | locus YJL187C, strain SWE1, stronger effect = lower value 1 | locus YJR066W, strain TOR1, stronger effect = lower value 0.829 | locus YKL009W, strain mrt4, stronger effect = lower value 0.914 | locus YKL068W, stronger effect = lower value 0.973 | locus YKR026C, strain gcn3, stronger effect = lower value 0.951 | locus YKR091W, strain srl3, stronger effect = lower value 0.996 | locus YLL001W, strain dnm1, stronger effect = lower value 0.977 | locus YLL026W, stronger effect = lower value 0.98 | locus YLL041C, strain sdh2, stronger effect = lower value 0.992 | locus YLR027C, strain aat2, stronger effect = lower value 0.971 | locus YLR039C, strain RIC1, stronger effect = lower value 0.906 | locus YLR102C, strain apc9, stronger effect = lower value 0.929 | locus YLR113W, strain HOG1, stronger effect = lower value 0.948 | locus YLR221C, strain rsa3, stronger effect = lower value 0.941 | locus YLR258W, strain gsy2, stronger effect = lower value 0.975 | locus YLR262C, strain YPT6 (second series), stronger effect = lower value 1.09 | locus YLR320W, strain mms22, stronger effect = lower value 0.887 | locus YLR342W, strain FKS1, stronger effect = lower value 1.01 | locus YLR357W, strain rsc2, stronger effect = lower value 1.13 | locus YLR370C, strain arc18, stronger effect = lower value 0.969 | locus YLR384C, strain iki3, stronger effect = lower value 0.956 | locus YMR058W, strain fet3, stronger effect = lower value 0.953 | locus YMR125W, strain sto1, stronger effect = lower value 1.03 | locus YMR129W, stronger effect = lower value 0.977 | locus YMR205C, strain PFK2, stronger effect = lower value 1.03 | locus YMR231W, strain pep5, stronger effect = lower value 0.983 | locus YMR307W, strain GAS1, stronger effect = lower value 0.974 | locus YNL071W, strain lat1, stronger effect = lower value 0.972 | locus YNL183C, strain NPR1, stronger effect = lower value 0.858 | locus YNL209W, strain ssb2, stronger effect = lower value 0.976 | locus YNL322C, strain KRE1 (second series), stronger effect = lower value 1.02 | locus YNR049C, strain mso1, stronger effect = lower value 0.991 | locus YOL012C, strain htz1 0.31 | locus YOR070C, strain gyp1, stronger effect = lower value 0.979 | locus YOR080W, strain dia2, stronger effect = lower value 0.979 | locus YOR265W, strain rbl2, stronger effect = lower value 0.989 | locus YOR290C, strain snf2, stronger effect = lower value 0.877 | locus YOR316C, strain cot1, stronger effect = lower value 0.975 | locus YPL078C, strain atp4, stronger effect = lower value 0.893 | locus YPL240C, strain hsp82, stronger effect = lower value 0.973 | locus YPL256C, strain CLN2, stronger effect = lower value 0.907 | locus YPR119W, strain clb2, stronger effect = lower value 0.964 | locus YPR141C, strain kar3, stronger effect = lower value 0.997
active: locus YBR009C, strain hhf1, stronger effect = lower value 0.886 | locus YBR231C, strain swc5, stronger effect = lower value 0.872 | locus YCL029C, strain bik1, stronger effect = lower value 0.647 | locus YDL035C, strain GPR1, stronger effect = lower value 0.734 | locus YDL074C, strain BRE1, stronger effect = lower value 0.544 | locus YDL101C, strain DUN1, stronger effect = lower value 0.613 | locus YDL134C, strain PPH21, stronger effect = lower value 0.703 | locus YDL192W, strain arf1, stronger effect = lower value 0.674 | locus YDR101C, strain arx1, stronger effect = lower value 0.741 | locus YDR137W, strain rgp1, stronger effect = lower value 1.16 [resistant] | locus YDR162C, strain NBP2, stronger effect = lower value 0.617 | locus YDR195W, strain ref2 1.38 [resistant] | locus YDR318W, strain mcm21, stronger effect = lower value 0.699 | locus YDR388W, stronger effect = lower value 0.814 | locus YDR502C, strain sam2, stronger effect = lower value 0.791 | locus YER110C, stronger effect = lower value 0.863 | locus YER155C, strain BEM2 (second series), stronger effect = lower value 0.653 | locus YER155C, strain BEM2, stronger effect = lower value 0.904 | locus YER167W, strain BCK2, stronger effect = lower value 0.885 | locus YGL078C, strain dbp3, stronger effect = lower value 0.91 | locus YGL086W, strain mad1, stronger effect = lower value 0.719 | locus YGL248W, strain PDE1, stronger effect = lower value 0.718 | locus YGL253W, strain hxk2, stronger effect = lower value 0.903 | locus YGR078C, strain PAC10, stronger effect = lower value 0.706 | locus YGR135W, strain pre9, stronger effect = lower value 0.688 | locus YGR252W, strain gcn5, stronger effect = lower value 0.554 | locus YHR030C, strain SLT2, stronger effect = lower value 0.729 and 0.802 | locus YHR079C, strain IRE1 (second series), stronger effect = lower value 0.854 | locus YHR079C, strain IRE1, stronger effect = lower value 0.801 | locus YHR094C, strain hxt1, stronger effect = lower value 0.922 | locus YHR129C, strain ARP1, stronger effect = lower value 0.863 | locus YHR142W, strain chs7, stronger effect = lower value 0.826 | locus YHR200W, strain rpn10, stronger effect = lower value 0.636 | locus YIL066C, strain RNR3, stronger effect = lower value 0.805 | locus YIL125W, strain kgd1, stronger effect = lower value 0.869 | locus YIR030C, strain dcg1, stronger effect = lower value 0.818 | locus YJL095W, strain BCK1, stronger effect = lower value 0.337 and 0.817 | locus YJL187C, strain SWE1 (second series), stronger effect = lower value 0.766 | locus YKL085W, strain MDH1 (second series), stronger effect = lower value 0.915 | locus YKL085W, strain MDH1, stronger effect = lower value 0.915 | locus YKL160W, strain elf1, stronger effect = lower value 0.902 | locus YKL190W, strain CNB1, stronger effect = lower value 0.898 | locus YKR001C, strain vps1, stronger effect = lower value 0.44 | locus YLR058C, strain SHM2, stronger effect = lower value 0.783 | locus YLR268W, strain sec22, stronger effect = lower value 0.71 | locus YLR371W, strain rom2, stronger effect = lower value 0.573 | locus YLR418C, strain cdc73, stronger effect = lower value 0.494 | locus YML016C, strain PPZ1, stronger effect = lower value 0.809 | locus YML032C, strain rad52, stronger effect = lower value 0.411 | locus YML120C, strain ndi1, stronger effect = lower value 0.901 | locus YML124C, strain tub3, stronger effect = lower value 0.872 | locus YMR078C, strain ctf18, stronger effect = lower value 0.878 | locus YMR223W, strain ubp8, stronger effect = lower value 0.764 | locus YNL067W, strain RPL9B, stronger effect = lower value 0.791 | locus YNL233W, strain BNI4, stronger effect = lower value 0.74 | locus YNL248C, strain rpa49, stronger effect = lower value 0.575 | locus YNL250W, strain rad50, stronger effect = lower value 0.856 | locus YNL271C, strain bni1, stronger effect = lower value 0.858 | locus YNL298W, strain CLA4, stronger effect = lower value 0.77 | locus YNL307C, strain MCK1, stronger effect = lower value 0.666 | locus YNR052C, strain pop2, stronger effect = lower value 0.737 | locus YOL006C, strain TOP1, stronger effect = lower value 0.419 | locus YOL147C, strain pex11, stronger effect = lower value 0.757 | locus YOR001W, strain rrp6, stronger effect = lower value 0.87 | locus YOR061W, strain CKA2, stronger effect = lower value 0.872 | locus YOR069W, strain VPS5, stronger effect = lower value 0.852 | locus YOR083W, strain WHI5, stronger effect = lower value 0.799 | locus YOR106W, strain vam3, stronger effect = lower value 0.854 | locus YOR136W, strain idh2, stronger effect = lower value 0.888 | locus YOR144C, strain elg1, stronger effect = lower value 0.852 | locus YOR184W, strain ser1, stronger effect = lower value 0.46 | locus YOR231W, strain MKK1, stronger effect = lower value 0.83 | locus YOR270C, strain vph1, stronger effect = lower value 0.751 | locus YPL051W, strain arl3, stronger effect = lower value 0.91 | locus YPL106C, strain sse1, stronger effect = lower value 0.78 | locus YPR163C, strain tif3, stronger effect = lower value 0.672 | locus YPR167C, strain met16, stronger effect = lower value 0.775 | strain wtn01, stronger effect = lower value 0.731
